# PubChem BioAssay (NCATS)
# Several values for one entry are separate records, joined by “and”; a condition that tells them apart may be missing. Equal values may be shown once. Results filed as inconclusive are left out. Where a call stands in place of a potency, no number is given. Activity calls are given as the source filed them. Unless noted, calls follow the shape of the dose curve; as a rule, active = well fitted curve in the direction sought with a large enough effect; inconclusive = small, poorly fitted or top-dose-only effect, or another doubt; inactive = no such curve, though single readings can be large; an effect the other way counts as inactive or inconclusive.
# What was measured:
# [1] = target: Guanine nucleotide-binding protein G(i) subunit alpha-1 (Homo sapiens) (UniProt P63096); experiment: qHTS Assay for Inhibitors of RGS12 GoLoco Motif Activity (Green Fluorophore) (AID 879); settings: Galphai1/FITC-RGS12 GoLoco peptide, fluorescence polarization; series mostly up to 57.1 µM;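 also: negative values mean loss of peptide binding seen as reduced polarization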
# Sequence of Guanine nucleotide-binding protein G(i) subunit alpha-1 (Homo sapiens) (P63096 whole entry, looked up): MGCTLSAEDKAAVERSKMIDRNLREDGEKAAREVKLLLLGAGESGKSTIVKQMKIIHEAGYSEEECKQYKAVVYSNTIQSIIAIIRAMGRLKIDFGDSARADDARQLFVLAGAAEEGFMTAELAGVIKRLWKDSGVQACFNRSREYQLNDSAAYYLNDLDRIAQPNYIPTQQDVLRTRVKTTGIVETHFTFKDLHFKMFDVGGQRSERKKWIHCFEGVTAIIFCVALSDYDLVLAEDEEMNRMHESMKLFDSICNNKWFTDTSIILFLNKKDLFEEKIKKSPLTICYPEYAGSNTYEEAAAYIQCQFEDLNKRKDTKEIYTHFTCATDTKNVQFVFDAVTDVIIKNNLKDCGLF
# Summary of the method: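 Fluorescence polarization assay: 50 nM Gαi1 with 10 nM FITC-labeled RGS12 GoLoco peptide in 10 mM Tris pH 7.5, 150 mM NaCl, 0.1 mM GDP, 0.05% NP40, 10 min at room temperature with compound.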
# [2] = target: Cytochrome P450 2D6 (Homo sapiens) (UniProt P10635); experiment: qHTS Assay for Inhibitors and Substrates of Cytochrome P450 2D6 (AID 891); settings: recombinant CYP2D6, luciferin-ME EGE luminescence; series mostly up to 57.1 µM; also: nearly all actives have a fitted effect of over 60% in size; also: potency is read from the fitted curve at half-maximal effect
# Sequence of Cytochrome P450 2D6 (Homo sapiens) (P10635 whole entry, looked up): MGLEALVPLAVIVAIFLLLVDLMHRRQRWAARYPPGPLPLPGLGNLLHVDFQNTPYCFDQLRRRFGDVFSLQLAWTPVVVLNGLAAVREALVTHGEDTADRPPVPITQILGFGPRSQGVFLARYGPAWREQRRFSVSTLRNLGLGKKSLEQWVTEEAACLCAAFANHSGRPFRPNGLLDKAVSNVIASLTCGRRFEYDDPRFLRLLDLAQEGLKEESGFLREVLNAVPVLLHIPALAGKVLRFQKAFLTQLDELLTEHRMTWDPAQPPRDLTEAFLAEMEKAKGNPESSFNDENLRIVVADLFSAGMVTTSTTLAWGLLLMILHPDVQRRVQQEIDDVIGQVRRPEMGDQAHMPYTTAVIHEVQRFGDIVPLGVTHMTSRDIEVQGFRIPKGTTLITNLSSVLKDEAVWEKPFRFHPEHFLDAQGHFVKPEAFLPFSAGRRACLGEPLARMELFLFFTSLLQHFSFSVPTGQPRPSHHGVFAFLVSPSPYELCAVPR
# Summary of the method: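 Human CYP2D6 (5 nM) with 30 uM Luciferin-ME EGE (at Km) in 100 mM KPO4, compound preincubated 10 min, then NADPH regeneration system for 60 min at room temperature. Luciferin read by luminescence; normalized to 1.43 uM quinidine.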
# [3] = target: Cytochrome P450 3A4 (Homo sapiens) (UniProt P08684); experiment: qHTS Assay for Activators of Cytochrome P450 3A4 (AID 885); settings: recombinant CYP3A4, Luciferin-PPXE luminescence, 60 min; series mostly up to 57.1 µM; also: nearly all actives have a fitted effect of over 65% in size; also: potency is read from the fitted curve at half-maximal effect
# Sequence of Cytochrome P450 3A4 (Homo sapiens) (P08684 whole entry, looked up): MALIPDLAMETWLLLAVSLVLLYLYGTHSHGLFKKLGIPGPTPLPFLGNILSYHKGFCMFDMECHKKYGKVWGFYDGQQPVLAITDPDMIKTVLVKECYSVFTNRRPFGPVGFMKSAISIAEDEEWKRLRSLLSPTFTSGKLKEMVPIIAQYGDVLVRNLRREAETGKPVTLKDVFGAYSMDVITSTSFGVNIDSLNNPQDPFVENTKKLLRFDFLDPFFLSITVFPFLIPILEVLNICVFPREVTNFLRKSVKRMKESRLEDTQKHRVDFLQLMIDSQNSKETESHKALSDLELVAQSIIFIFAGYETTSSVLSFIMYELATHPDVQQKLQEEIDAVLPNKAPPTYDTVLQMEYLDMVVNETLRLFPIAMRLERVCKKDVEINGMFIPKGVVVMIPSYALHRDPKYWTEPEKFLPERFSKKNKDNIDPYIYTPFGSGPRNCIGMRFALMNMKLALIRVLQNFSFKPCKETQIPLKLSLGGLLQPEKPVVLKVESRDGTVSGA
# Summary of the method: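 Human CYP3A4 (20 nM) with Luciferin-PPXE at 25 uM (its KM) in 200 mM KPO4; 10 min compound preincubation, then NADPH regeneration and 60 min reaction at RT. Luciferin read by luminescence; normalized to 57 uM ketoconazole full inhibition.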
# [4] = target: Cytochrome P450 2C9 (Homo sapiens) (UniProt P11712); experiment: qHTS Assay for Inhibitors and Substrates of Cytochrome P450 2C9 (AID 883); settings: recombinant CYP2C9, luciferin-H luminescence, 60 min; series mostly up to 57.1 µM; also: nearly all actives have a fitted effect of over 60% in size; also: potency is read from the fitted curve at half-maximal effect
# Sequence of Cytochrome P450 2C9 (Homo sapiens) (P11712 whole entry, looked up): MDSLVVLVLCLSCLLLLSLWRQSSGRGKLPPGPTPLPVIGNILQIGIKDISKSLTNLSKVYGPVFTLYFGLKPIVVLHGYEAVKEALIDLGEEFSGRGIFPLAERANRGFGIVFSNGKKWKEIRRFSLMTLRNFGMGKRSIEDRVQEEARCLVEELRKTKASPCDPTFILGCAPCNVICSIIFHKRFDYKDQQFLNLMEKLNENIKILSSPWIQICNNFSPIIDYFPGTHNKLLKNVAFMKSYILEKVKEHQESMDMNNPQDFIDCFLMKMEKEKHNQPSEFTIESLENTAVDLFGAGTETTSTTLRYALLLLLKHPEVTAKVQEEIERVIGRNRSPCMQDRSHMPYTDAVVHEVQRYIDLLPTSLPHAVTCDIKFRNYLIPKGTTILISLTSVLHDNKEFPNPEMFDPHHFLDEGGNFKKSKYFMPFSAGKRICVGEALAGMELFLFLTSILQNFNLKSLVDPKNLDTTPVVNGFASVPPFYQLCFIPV
# Summary of the method: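 Turnover of Luciferin-H (100uM, KM) by 10nM human CYP2C9 was measured over 60 min at 37C with NADPH regeneration; inhibitors and some substrates reduce luminescence. Data normalized to sulphaphenazole 57uM.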
# [5] = target: Cytochrome P450 3A4 (Homo sapiens) (UniProt P08684); experiment: qHTS Assay for Inhibitors and Substrates of Cytochrome P450 3A4 (AID 884); settings: recombinant CYP3A4, Luciferin-PPXE luminescence; series mostly up to 57.1 µM; also: nearly all actives have a fitted effect of over 50% in size; also: potency is read from the fitted curve at half-maximal effect
# Summary of the method: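 20 nM human CYP3A4 with 25 uM Luciferin-PPXE (at KM) in 200 mM KPO4, preincubated 10 min with compound; NADPH regeneration started a 60 min RT reaction. Luciferin detected by luminescence, normalized to 57 uM ketoconazole as full inhibition.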
# [6] = Cellular Toxicity (caspase-3) Hek293 (AID 664); settings: HEK293 caspase-3 activation, DMSO = 0%, 100 µM tamoxifen = 100%; series mostly up to 92.2 µM;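 also: cells exposed to compound for 16 h at 37 °C before readout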
# Description: NIH Chemical Genomics Center [NCGC]
# NIH Molecular Libraries Screening Centers Network [MLSCN]
# National Institutes of Environmental Health Sciences [NIEHS]
# National Toxicology Program [NTP]
# We have developed a 1536-well cell-based assay for quantitative high throughput screening (qHTS) against a number of cell lines to determine in vitro caspase 3/7 of small molecules. This particular assay uses the Hek 293 cell line which is derived from human embryonic kidney cells.
# NCGC Assay Protocol Summary:
# The Caspase-Glo 3/7 assay (Promega) is a homogeneous method to measure caspase-3 and caspase-7 activities in cultured cells. The quantitation of caspase 3/7 activity is based on the cleavage of a peptide-aminoluciferin substrate. After caspase cleaves the substrate the free aminoluciferin is liberated and serves as the substrate of luciferase, which generates the light. The luminescent signal is proportional to amount of caspase 3/7 activity present.
# Using the Caspase-Glo 3/7 assay, the amount of caspase 3/7 activity was measured in the Hek 293 cell line with complete culture medium following compound treatment for 16 hours. The assay was performed in opaque white 1536-well plates. In the screen, tamoxifen and doxorubicin were used as positive controls. Library compounds were measured for their ability to cause the activation of caspase 3/7 in the cell line, as reflected by an increase in luminescence signal, in a concentration-dependent manner. Data were normalized to the controls for basal activity (DMSO only) and 100% stimulation (100 uM tamoxifen). AC50 values were determined from concentration-response data modeled with the standard Hill equation.
# qHTS protocol for caspase 3/7 assay in Hek 293 cells
# [Step] [Parameter] [Value] [Description]
# 2. Time; 5 hr; 37 °C incubation
# 4. Controls; 23 nL; Tamoxifen 0.23 uM to 100 uM & Doxorubicin 7.0 pM to 100 uM
# 5. Time; 16 hr; 37 °C incubation
# 6. Reagent; 5 uL; Caspase-Glo 3/7 reagent
# 7. Time; 20 min; Room Temperature
# 8. Detection; Luminescence; Viewlux plate reader
# Keywords: caspase 3/7, apoptosis, Hek 293 cell line, luminescence, NTPHTS, NTPHTS_NCGC, NIEHS, EPA, DSSTox, MLSMR, MLSCN, NIH Roadmap, qHTS, NCGC
# [7] = Cellular Toxicity (caspase-3) N2a (AID 665); settings: N2a cells, luminescence, normalized: DMSO 0%, 10 µM staurosporine 100%; series mostly up to 92.2 µM;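 also: compound exposure lasted 16 h at 37 °C before readout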
# Summary of the method: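 N2a cells, 1500/well, 5 h settle at 37 °C; cpd 16 h, 37 °C; Caspase-Glo 3/7, 1 h RT; luminescence. Norm: DMSO = 0, 10 uM staurosporine = 100%. AC50, Hill fit.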
# [8] = Cellular Toxicity (caspase-3) Renal Proximal Tubule (AID 667); settings: renal proximal tubule cells; series mostly up to 91.7 µM;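 also: cells exposed to compound for 16 hours at 37 °C before detection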
# Summary of the method: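 Primary rat proximal tubule cells, 1000/well, 5 h plating at 37 °C, then compound 16 h at 37 °C. Caspase-Glo 3/7 reagent, 1 h RT, luminescence. Normalized to DMSO (basal) and 10 uM staurosporine (100%); Hill-fit AC50.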
# [9] = Cellular Toxicity (caspase-3) NIH 3T3 (AID 666); settings: NIH 3T3 caspase-3 activation, apoptosis/toxicity, 0% DMSO, 100% is 100 µM tamoxifen; series mostly up to 92.2 µM;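 also: caspase signal read after 16 h compound exposure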
# Summary of the method: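 Luminescence from aminoluciferin released by caspase-3/7 cleavage of a peptide substrate served as read-out. Mouse fibroblast NIH 3T3 cells were exposed to compounds over a concentration range for 16 hours, and AC50 values came from standard Hill modelling.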
# [10] = qHTS Assay for Identification of Small Molecule Antagonists for NFkB Signaling Pathway (AID 895; active = well fitted inhibition curve with a large enough effect in the signal ratio, with a control signal flat, not every such curve was filed as active; the % refers to the signal ratio); settings: NFkB beta-lactamase reporter cells, FRET ratio 460/530; series mostly up to 38.3 µM
# Summary of the method: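 Beta-lactamase reporter read-out (460 and 530 nm emission ratio, 405 nm excitation, 2 hrs substrate loading RT) after 5 hr stimulation with 10 pM TNF alpha in compound-treated NFkB-bla ME-180 cells in low-serum medium.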
compound,measurement,setting,value
COc1ccc(C(=O)N2CCCC2=O)cc1,outcome,[1],inactive
CC(=O)c1ccc2c(c1)N(CCCN(C)C)c1ccccc1S2,Potency,[2],2.51 µM (active)
Oc1ccc(Cl)cc1Cc1cc(Cl)ccc1O,Potency,[3],inactive
O=C(O)c1nn(Cc2ccc(Cl)cc2Cl)c2ccccc12,outcome,[1],inactive
same,Potency,[2],inactive
C[C@H](N)[C@H](O)c1ccc(O)c(O)c1,outcome,[1],inactive
CCCCN(CCCC)CCC(O)c1cc2c(Cl)cc(Cl)cc2c2cc(C(F)(F)F)ccc12 (centres undefined),Potency,[3],inactive
same,Potency,[2],3.98 µM (active)
Clc1ccc(CSC(Cn2ccnc2)c2ccc(Cl)cc2Cl)cc1 (centres undefined),Potency,[3],inactive
CN(C)CC/C=C1\c2ccccc2Sc2ccc(Cl)cc21,Potency,[2],2.51 µM (active)
Oc1ccc(Cl)cc1Sc1cc(Cl)ccc1O,Potency,[4],0.398 µM (active)
CN1CCc2cc(Cl)c(O)cc2[C@H]2c3ccccc3CC[C@@H]21,Potency,[5],inactive
CN(C)C(=O)Oc1cc(OC(=O)N(C)C)cc(C(O)CNC(C)(C)C)c1 (centres undefined),Potency,[5],inactive
CCC(=O)O[C@H]1CC[C@H]2[C@@H]3CCC4=CC(=O)CC[C@]4(C)[C@H]3CC[C@]12C,Potency,[5],inactive
N#Cc1nn(-c2c(Cl)cc(C(F)(F)F)cc2Cl)c(N)c1S(=O)C(F)(F)F (centres undefined),Potency,[3],inactive
c1ccc2nc(N3CCNCC3)ccc2c1,outcome,[1],inactive
same,Potency,[4],inactive
same,Potency,[3],inactive
Clc1ccc(CO/N=C(\Cn2ccnc2)c2ccc(Cl)cc2Cl)c(Cl)c1,Potency,[3],inactive
c1ccc(-c2ccc(C(c3ccccc3)n3ccnc3)cc2)cc1 (centres undefined),Potency,[3],inactive
Clc1ccc(C(OCCN2CCCCC2)c2ccccc2)cc1 (centres undefined),Potency,[3],inactive
CCNc1nc(Cl)nc(NCC)n1,Potency,[5],inactive
C[C@@H]1C[C@@H]([C@H](O)CC2CC(=O)NC(=O)C2)C(=O)[C@@H](C)C1,outcome,[6],inactive
same,outcome,[7],inactive
same,outcome,[8],inactive
CC(C)[N+](C)(CCC(C(N)=O)(c1ccccc1)c1ccccc1)C(C)C,Potency,[5],inactive
same,Potency,[2],3.98 µM (active)
NC(=O)CN1CCCC1=O,outcome,[1],inactive
same,Potency,[5],inactive
CN(C)C(=S)SSC(=S)N(C)C,outcome,[6],inactive
same,outcome,[7],inactive
same,outcome,[9],inactive
same,outcome,[8],inactive
same,Potency,[5],15.8 µM (active)
same,Potency,[3],inactive
CNC(=O)Oc1cccc2ccccc12,outcome,[6],inactive
same,outcome,[7],inactive
same,outcome,[9],inactive
same,outcome,[8],inactive
same,Potency,[5],inactive
O=C(CCl)c1ccc(Cl)cc1Cl,outcome,[7],inactive
same,outcome,[9],inactive
same,outcome,[8],inactive
same,Potency,[5],inactive
O=C(CCCN1CCC(n2c(=O)[nH]c3ccccc32)CC1)c1ccc(F)cc1,Potency,[2],6.31 µM (active)
CC[n+]1c(-c2ccccc2)c2cc(N)ccc2c2ccc(N)cc21,outcome,[6],inactive
same,outcome,[7],inactive
same,outcome,[8],inactive
same,Potency,[3],inactive
CCCCCCCCC(=O)NCc1ccc(O)c(OC)c1,outcome,[1],inactive
same,Potency,[4],3.16 µM (active)
same,Potency,[3],inactive
same,outcome,[10],inactive
O=C(NC(=O)c1c(F)cccc1F)Nc1cc(Cl)c(OC(F)(F)C(F)C(F)(F)F)cc1Cl (centres undefined),Potency,[5],inactive
Oc1c(Br)cc(Br)cc1Br,outcome,[6],inactive
same,outcome,[7],inactive
same,outcome,[9],inactive
same,outcome,[8],inactive
same,Potency,[5],inactive
same,Potency,[3],15.8 µM (active)
CCCCCCCCCCCCCCCC[n+]1ccccc1,Potency,[5],inactive
O=C1NCN(c2ccccc2)C12CCN(CCCOc1ccc(F)cc1)CC2,Potency,[2],0.158 µM (active)
Oc1ccc2[nH]cc(CCCCN3CC=C(c4ccccc4)CC3)c2c1,Potency,[5],inactive
same,Potency,[3],3.98 µM (active)
COP(=O)(OC)OC=C(Cl)Cl,outcome,[6],inactive
same,outcome,[7],inactive
same,outcome,[9],inactive
same,outcome,[8],inactive
COC(=O)C1=CCCN(C)C1,outcome,[1],inactive
same,Potency,[5],inactive
same,outcome,[10],inactive
CCCCCCCCCCCC[N+](C)(C)CCOc1ccccc1,outcome,[6],inactive
same,outcome,[7],inactive
same,outcome,[8],inactive
CN1[C@@H]2CC[C@H]1CC(OC(=O)c1cc(Cl)cc(Cl)c1)C2 (some centres undefined),outcome,[1],inactive
same,Potency,[4],inactive
same,Potency,[5],inactive
same,Potency,[2],100 nM (active) and 7.9 nM (active)
